# Assay results: the supplement of paper PMC8728848
# This excerpt belongs to a sample that is enriched for the strongest signals.
# Key:
# Test in all cases: glycan array binding signal (z-score within array); higher = stronger binding
# Gal3S(b1-3)GalNAc = settings: glycan notation: IUPAC condensed, linker removed
# In short: (§1)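 Glycan array data were curated from 3228 arrays in the Consortium for Functional Glycomics database and kept only where the protein sequence was available. Glycan names were converted to IUPAC-condensed notation, and columns mapping to the same glycan were averaged. The binding signal is a within-array Z-score, averaged across arrays of the same protein sequence at different concentrations or buffers and across linkers. Negative Z-scores can be read as non-binding.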
# [1] = system: Gal(b1-4)GlcNAc(b1-6)GalNAc; settings: glycan notation: IUPAC condensed, linker removed
# In short: as §1
# [2] = system: Gal3S(b1-3)[Fuc(a1-4)]GlcNAc; settings: glycan notation: IUPAC condensed, linker removed
# In short: as §1
# Gal3S6S(b1-4)GlcNAc6S = settings: glycan notation: IUPAC condensed, linker removed
# In short: as §1
# Gal(b1-4)GlcNAc = settings: glycan notation: IUPAC condensed, linker removed
# In short: as §1
# Gal3S(b1-4)GlcNAc6S = settings: glycan notation: IUPAC condensed, linker removed
# In short: as §1
# Gal3S(b1-4)GlcNAc = settings: glycan notation: IUPAC condensed, linker removed
# In short: as §1
# [3] = system: Gal3S(b1-4)[Fuc(a1-3)]Glc; settings: glycan notation: IUPAC condensed, linker removed
# In short: as §1
# Gal6S(b1-4)GlcNAc = settings: glycan notation: IUPAC condensed, linker removed
# In short: as §1
# [4] = system: Gal(b1-4)GlcNAc(b1-6)[Gal(b1-3)]GalNAc; settings: glycan notation: IUPAC condensed, linker removed
# In short: as §1
# Gal3S6S(b1-4)GlcNAc = settings: glycan notation: IUPAC condensed, linker removed
# In short: as §1
# Gal(b1-6)Gal = settings: glycan notation: IUPAC condensed, linker removed
# In short: as §1
# [5] = system: Gal3S(b1-4)[Fuc(a1-3)]Glc6S; settings: glycan notation: IUPAC condensed, linker removed
# In short: as §1
# [6] = system: Gal3S(b1-4)[Fuc(a1-3)]GlcNAc6S; settings: glycan notation: IUPAC condensed, linker removed
# In short: as §1
# [7] = system: Gal3S(b1-4)[Fuc(a1-3)]GlcNAc; settings: glycan notation: IUPAC condensed, linker removed; mutation: R125K
# In short: as §1
# Gal(b1-4)Glc = settings: glycan notation: IUPAC condensed, linker removed
# In short: as §1
# Gal3S(b1-4)Glc = settings: glycan notation: IUPAC condensed, linker removed
# In short: as §1
# Gal6S(b1-3)GlcNAc = settings: glycan notation: IUPAC condensed, linker removed
# In short: as §1
# Gal3S(b1-3)GlcNAc = settings: glycan notation: IUPAC condensed, linker removed
# In short: as §1
# Gal4S6S(b1-4)GlcNAc = settings: glycan notation: IUPAC condensed, linker removed
# In short: as §1
# Sequence of Aggrecan (Rattus norvegicus), NP_071526 (chain, as listed by the source): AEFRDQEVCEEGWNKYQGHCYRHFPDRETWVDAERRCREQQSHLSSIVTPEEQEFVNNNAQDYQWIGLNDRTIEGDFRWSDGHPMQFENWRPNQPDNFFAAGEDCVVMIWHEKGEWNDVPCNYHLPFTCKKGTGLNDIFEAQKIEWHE
# Sequence of 6RG (Lolium perenne), B9U140 (B9U140 entry or part of it): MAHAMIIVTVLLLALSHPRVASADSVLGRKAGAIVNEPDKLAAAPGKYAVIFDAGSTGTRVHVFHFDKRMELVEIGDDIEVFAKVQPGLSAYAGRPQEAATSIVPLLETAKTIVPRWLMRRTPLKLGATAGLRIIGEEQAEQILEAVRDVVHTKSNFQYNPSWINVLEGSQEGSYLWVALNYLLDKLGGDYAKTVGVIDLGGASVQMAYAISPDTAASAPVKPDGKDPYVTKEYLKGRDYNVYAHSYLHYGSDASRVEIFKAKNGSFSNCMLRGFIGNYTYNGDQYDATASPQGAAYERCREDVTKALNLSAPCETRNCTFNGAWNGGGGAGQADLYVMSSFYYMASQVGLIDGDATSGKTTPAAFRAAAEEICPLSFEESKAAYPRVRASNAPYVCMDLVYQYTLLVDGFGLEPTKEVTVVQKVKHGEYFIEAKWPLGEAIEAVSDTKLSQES
# Sequence of CHI3L1 (Homo sapiens), P36222 (P36222 whole entry): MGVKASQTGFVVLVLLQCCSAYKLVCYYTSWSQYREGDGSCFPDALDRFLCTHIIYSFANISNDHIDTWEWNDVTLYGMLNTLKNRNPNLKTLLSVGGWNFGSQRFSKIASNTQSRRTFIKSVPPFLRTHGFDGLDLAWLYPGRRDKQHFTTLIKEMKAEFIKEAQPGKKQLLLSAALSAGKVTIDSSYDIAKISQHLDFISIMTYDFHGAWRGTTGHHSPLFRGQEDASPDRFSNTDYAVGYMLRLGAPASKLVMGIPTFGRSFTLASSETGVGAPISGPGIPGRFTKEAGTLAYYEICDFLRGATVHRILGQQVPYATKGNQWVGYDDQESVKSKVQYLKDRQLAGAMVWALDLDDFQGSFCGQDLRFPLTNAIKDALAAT
# Sequence of SRLC (Mus musculus), Q8VIF6 (Q8VIF6 other isoform, or with tags, fused parts or gaps): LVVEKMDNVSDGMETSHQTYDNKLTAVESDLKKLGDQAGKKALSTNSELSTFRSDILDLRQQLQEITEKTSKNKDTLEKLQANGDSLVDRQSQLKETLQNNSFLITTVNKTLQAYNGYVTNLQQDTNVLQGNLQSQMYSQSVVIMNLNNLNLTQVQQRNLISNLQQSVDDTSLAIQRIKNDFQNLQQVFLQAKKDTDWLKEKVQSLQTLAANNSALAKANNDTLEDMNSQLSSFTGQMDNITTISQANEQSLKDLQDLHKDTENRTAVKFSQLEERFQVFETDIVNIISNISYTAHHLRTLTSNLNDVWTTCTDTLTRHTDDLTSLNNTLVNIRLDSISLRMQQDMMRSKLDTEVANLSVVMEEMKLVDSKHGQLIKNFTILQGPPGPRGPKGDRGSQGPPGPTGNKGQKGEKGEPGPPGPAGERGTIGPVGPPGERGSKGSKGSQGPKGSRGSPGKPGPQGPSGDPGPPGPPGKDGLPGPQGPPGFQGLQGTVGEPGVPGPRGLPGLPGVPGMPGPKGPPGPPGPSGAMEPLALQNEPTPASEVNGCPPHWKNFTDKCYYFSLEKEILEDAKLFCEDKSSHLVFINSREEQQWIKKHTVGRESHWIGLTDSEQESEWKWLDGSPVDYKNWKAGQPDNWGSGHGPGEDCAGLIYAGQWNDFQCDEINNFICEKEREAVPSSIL
# Sequence of PILRa (Mus musculus), Q2YSF3 (Q2YSF3 entry or part of it): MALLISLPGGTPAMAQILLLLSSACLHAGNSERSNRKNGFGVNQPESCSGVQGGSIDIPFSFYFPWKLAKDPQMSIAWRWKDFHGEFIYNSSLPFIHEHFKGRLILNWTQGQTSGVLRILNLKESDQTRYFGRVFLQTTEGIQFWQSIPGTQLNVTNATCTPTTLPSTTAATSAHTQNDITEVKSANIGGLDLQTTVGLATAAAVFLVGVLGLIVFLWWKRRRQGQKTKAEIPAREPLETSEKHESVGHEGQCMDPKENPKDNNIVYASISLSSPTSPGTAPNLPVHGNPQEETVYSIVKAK
# Sequence of C3b (Homo sapiens), P01024 (P01024 23-667): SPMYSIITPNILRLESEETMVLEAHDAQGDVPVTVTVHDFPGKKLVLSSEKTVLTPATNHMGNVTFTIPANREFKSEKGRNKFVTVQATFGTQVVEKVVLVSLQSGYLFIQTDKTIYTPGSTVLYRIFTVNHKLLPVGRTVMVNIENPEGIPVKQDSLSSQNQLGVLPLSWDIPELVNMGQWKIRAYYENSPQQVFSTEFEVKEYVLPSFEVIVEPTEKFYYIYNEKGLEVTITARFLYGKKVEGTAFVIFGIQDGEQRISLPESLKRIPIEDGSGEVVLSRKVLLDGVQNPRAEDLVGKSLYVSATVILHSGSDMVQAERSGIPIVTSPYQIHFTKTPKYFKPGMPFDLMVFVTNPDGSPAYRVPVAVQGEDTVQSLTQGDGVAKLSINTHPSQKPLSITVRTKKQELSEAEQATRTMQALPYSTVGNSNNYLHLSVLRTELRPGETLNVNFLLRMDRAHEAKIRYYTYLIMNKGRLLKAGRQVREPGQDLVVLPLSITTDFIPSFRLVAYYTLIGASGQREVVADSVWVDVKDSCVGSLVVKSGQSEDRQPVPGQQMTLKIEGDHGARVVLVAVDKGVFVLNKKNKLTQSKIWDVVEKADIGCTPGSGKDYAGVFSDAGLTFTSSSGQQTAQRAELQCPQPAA
# Sequence of CHT (Homo sapiens) (chain, as listed by the source): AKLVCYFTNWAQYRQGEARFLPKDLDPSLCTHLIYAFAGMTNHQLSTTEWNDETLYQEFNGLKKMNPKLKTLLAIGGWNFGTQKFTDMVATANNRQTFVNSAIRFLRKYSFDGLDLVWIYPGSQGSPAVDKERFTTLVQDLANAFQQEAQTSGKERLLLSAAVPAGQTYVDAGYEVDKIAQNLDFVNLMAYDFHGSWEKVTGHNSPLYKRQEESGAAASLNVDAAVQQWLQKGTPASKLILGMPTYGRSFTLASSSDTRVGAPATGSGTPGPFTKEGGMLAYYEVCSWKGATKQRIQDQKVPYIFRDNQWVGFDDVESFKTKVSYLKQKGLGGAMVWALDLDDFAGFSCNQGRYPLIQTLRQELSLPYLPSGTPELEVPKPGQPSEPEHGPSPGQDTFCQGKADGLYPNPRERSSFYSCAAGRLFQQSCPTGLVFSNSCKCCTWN
# Sequence of wLAT-1A (Homo sapiens), Q01650 (Q01650 whole entry): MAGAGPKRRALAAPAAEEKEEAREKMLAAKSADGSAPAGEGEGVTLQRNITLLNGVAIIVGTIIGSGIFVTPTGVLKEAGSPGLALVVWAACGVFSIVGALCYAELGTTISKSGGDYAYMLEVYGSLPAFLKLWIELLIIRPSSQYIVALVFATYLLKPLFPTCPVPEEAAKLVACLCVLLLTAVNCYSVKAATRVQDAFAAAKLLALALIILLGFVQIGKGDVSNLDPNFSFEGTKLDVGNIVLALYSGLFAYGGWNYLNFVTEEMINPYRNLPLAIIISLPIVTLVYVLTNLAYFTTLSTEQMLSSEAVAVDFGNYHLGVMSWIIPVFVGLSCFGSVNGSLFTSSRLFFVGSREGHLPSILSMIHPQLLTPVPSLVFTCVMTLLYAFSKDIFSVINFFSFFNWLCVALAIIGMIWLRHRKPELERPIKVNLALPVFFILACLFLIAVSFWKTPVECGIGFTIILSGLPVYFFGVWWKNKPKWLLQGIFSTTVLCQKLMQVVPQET
# Sequence of Regenerating Gene IV (Homo sapiens), Q9BYZ8 (Q9BYZ8 whole entry, looked up): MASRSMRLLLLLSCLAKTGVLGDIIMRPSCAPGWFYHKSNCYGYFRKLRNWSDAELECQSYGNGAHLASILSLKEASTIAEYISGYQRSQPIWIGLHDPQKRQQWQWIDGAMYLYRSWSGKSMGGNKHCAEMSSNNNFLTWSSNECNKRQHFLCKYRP
# Sequence of Avaren (Actinomycete K97) (chain, as listed by the source): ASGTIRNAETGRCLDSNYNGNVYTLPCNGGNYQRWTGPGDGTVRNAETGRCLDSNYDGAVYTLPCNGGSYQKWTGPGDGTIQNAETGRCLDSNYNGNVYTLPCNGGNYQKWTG
# Sequence of PILRb (Mus musculus), Q2YSF2 (Q2YSF2 entry or part of it): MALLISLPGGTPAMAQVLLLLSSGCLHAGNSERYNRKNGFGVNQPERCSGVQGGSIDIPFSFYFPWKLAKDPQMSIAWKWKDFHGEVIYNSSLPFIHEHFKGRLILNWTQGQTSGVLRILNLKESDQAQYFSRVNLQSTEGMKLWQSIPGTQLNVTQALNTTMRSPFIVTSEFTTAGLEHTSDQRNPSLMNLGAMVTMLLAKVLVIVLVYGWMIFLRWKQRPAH
substance,measurement,setting,value
Avaren (Actinomycete K97),glycan array binding signal (z-score),Gal3S(b1-3)GalNAc,-0.121
"SRLC (Mus musculus), Q8VIF6",glycan array binding signal (z-score),[1],-0.239
same,glycan array binding signal (z-score),[2],-0.081
same,glycan array binding signal (z-score),Gal3S6S(b1-4)GlcNAc6S,0.13
"CHI3L1 (Homo sapiens), P36222",glycan array binding signal (z-score),Gal(b1-4)GlcNAc,-0.122
same,glycan array binding signal (z-score),Gal3S(b1-4)GlcNAc6S,-0.093
same,glycan array binding signal (z-score),Gal3S(b1-4)GlcNAc,0.706
same,glycan array binding signal (z-score),[3],0.014
"wLAT-1A (Homo sapiens), Q01650",glycan array binding signal (z-score),[1],0.12
same,glycan array binding signal (z-score),Gal6S(b1-4)GlcNAc,3.6
"Regenerating Gene IV (Homo sapiens), Q9BYZ8",glycan array binding signal (z-score),[4],0.244
same,glycan array binding signal (z-score),Gal3S6S(b1-4)GlcNAc,0.332
"Siglec-8 (Homo sapiens), Q9NYZ4",glycan array binding signal (z-score),[4],-0.099
same,glycan array binding signal (z-score),Gal(b1-6)Gal,-0.178
same,glycan array binding signal (z-score),Gal(b1-6)Gal; mutation: R125K,-0.117
same,glycan array binding signal (z-score),Gal3S(b1-3)GalNAc,0.076
same,glycan array binding signal (z-score),[5],0.077
same,glycan array binding signal (z-score),[6],-0.171
same,glycan array binding signal (z-score),[7],0.148
CHT (Homo sapiens),glycan array binding signal (z-score),"[1]; mutation: D138V, E140I",-0.115
same,glycan array binding signal (z-score),"Gal3S6S(b1-4)GlcNAc; mutation: D138V, E140I",-0.059
"Neurocan (Homo sapiens), O14594",glycan array binding signal (z-score),Gal(b1-4)Glc,-0.551
"PILRa (Mus musculus), Q2YSF3",glycan array binding signal (z-score),[1],-0.218
same,glycan array binding signal (z-score),Gal3S(b1-4)Glc,0.049
same,glycan array binding signal (z-score),Gal6S(b1-3)GlcNAc,1.62
"C3b (Homo sapiens), P01024",glycan array binding signal (z-score),Gal3S(b1-3)GlcNAc,1.05
same,glycan array binding signal (z-score),Gal3S6S(b1-4)GlcNAc,-0.743
"Aggrecan (Rattus norvegicus), NP_071526",glycan array binding signal (z-score),Gal3S6S(b1-4)GlcNAc,-0.034
same,glycan array binding signal (z-score),Gal4S6S(b1-4)GlcNAc,-0.024
same,glycan array binding signal (z-score),Gal6S(b1-4)GlcNAc,0.061
"6RG (Lolium perenne), B9U140",glycan array binding signal (z-score),Gal3S(b1-4)GlcNAc6S,0.775
same,glycan array binding signal (z-score),Gal3S6S(b1-4)GlcNAc6S,2.09
same,glycan array binding signal (z-score),Gal4S6S(b1-4)GlcNAc,1.06
"PILRb (Mus musculus), Q2YSF2",glycan array binding signal (z-score),[3],0.773
MpAFP RI GFP (Marinomonas primoryensis),glycan array binding signal (z-score),[1],-0.359
same,glycan array binding signal (z-score),Gal(b1-6)Gal,-0.336
same,glycan array binding signal (z-score),Gal3S(b1-3)GlcNAc,-0.429
same,glycan array binding signal (z-score),Gal3S(b1-4)Glc,0.469
